The values below come from ChEMBL document CHEMBL1157539, “Thousands of chemical starting points for antimalarial lead identification” (Nature, 2010).

The term Inhibition denotes the change of the read-out against control, counted positive when it falls. A high value points to strong suppression.

Assay type in all cases: functional
Experiment [1] relates to Plasmodium falciparum. The experiment in a line: GSK_TCMDC: Inhibition of Plasmodium falciparum 3D7 in whole red blood cells, using parasite LDH activity as an index of growth. Test compounds present at 2uM.
Experiment [2] has as its system Plasmodium falciparum. The experiment in a line: GSK_TCMDC: Inhibition of Plasmodium falciparum Dd2 in whole red blood cells, using parasite LDH activity as an index of growth. Test compounds present at 2uM.
The test system of another experiment is HepG2. Put plainly: GSK_TCMDC: Percent inhibition of human HepG2 cell line. Test compounds present at 10uM.

In the case of `Cc1nnc2c(NC(=O)NC3CCCC3)cc3cc(-c4ccc(CN5CCN(C)CC5)cc4)ccc3n12`, the Inhibition is recorded as 99% in the experiment with Plasmodium falciparum [1], 91% in the experiment on Plasmodium falciparum [2] and 100% in the experiment on HepG2.
With `COc1cc(NC(=O)c2sc(-c3ccc(Cl)cc3)cc2NC(=O)N2CCCC2)ccc1OCCN1CCCC1`, the Inhibition in the experiment with Plasmodium falciparum [1] is 100%; in the experiment on Plasmodium falciparum [2], 61%; with HepG2 it was 22%.
For `COc1ccc(-c2nonc2NC(=O)c2cccc(Cl)c2)cc1OC` the same measures were 98%, 63% and 41%.
As to `CCOc1ccc2nc(C)cc(N/N=C/c3ccccc3[N+](=O)[O-])c2c1`, the Inhibition in the experiment with Plasmodium falciparum [1] is reported as 100%; in the experiment on Plasmodium falciparum [2], 99%; in the experiment with HepG2, 91%.
For `Cc1ccc(NC(=O)Nc2ccc(I)c(OCCN(C)C)c2)cc1Cl` the same measures were 98%, 22% and 11%.
In the case of `O=C(Nc1ccc(Cn2ncc(N3CCCNCC3)c(Cl)c2=O)cc1)Nc1ccc(SC(F)(F)F)cc1.O=C(O)C(F)(F)F`, the Inhibition in the experiment on Plasmodium falciparum [1] was 93%; in the experiment with Plasmodium falciparum [2] it was 68%; in the experiment with HepG2, 9%.
For `FC(F)(F)c1ccc2[nH]c(-c3cccc(-c4cccc(CNCc5cnn(-c6ccccc6)n5)c4)c3)nc2c1.O=C(O)C(F)(F)F` the same measures were 100%, 28% and 6%.
For `CC(=O)O.COc1ccc(CNc2ccc3nc(N)nc(N)c3c2)cc1` the same measures were 99%, 84% and 39%.
Consider `CCOc1ccc(C(=O)Nc2ccc(-c3nc4ccccc4[nH]3)cc2)cc1[N+](=O)[O-]`, for which the Inhibition is 100% with Plasmodium falciparum [1], 70% in the experiment with Plasmodium falciparum [2] and 22% with HepG2.
For `CCN1CCN(c2ccc(NC(=O)c3cc4c(C)nn(-c5ccccc5)c4s3)cc2C)CC1` the same measures were 100%, 81% and 32%.
Take `CN1CCN(c2ccnc3ccc(NC(=O)c4ccc(Cl)c(Cl)c4)cc23)CC1`: the values for the Inhibition in the experiment on Plasmodium falciparum [1], in the experiment with Plasmodium falciparum [2] and in the experiment with HepG2 were 100%, 64% and 4%, respectively.
In the case of `O=C(Nc1cccc(CN2CCCN(Cc3ccc(O)cc3)CC2)c1)c1cc(F)cc(F)c1.O=C(O)C(F)(F)F`, the Inhibition stood at 100% in the experiment on Plasmodium falciparum [1], 13% in the experiment with Plasmodium falciparum [2] and 15% in the experiment on HepG2.
For `COc1ccc(CCNCCCCCNCCCc2ccc(Cl)cc2)cc1OC.Cl` the same measures were 100%, 2% and 24%.
The corresponding values for `O=C(Nc1ccc(OC2CCN(Cc3ccc(F)cc3)C2)c(Cl)c1)c1ccc(F)cc1.O=C(O)C(F)(F)F` (stereo not drawn) are 96%, 94% and 10%.
The corresponding values for `Cc1ccc(/C=C/C(=O)NC2CCC(N3CCC(c4ccccc4C)CC3)CC2)cc1F` (stereo not drawn) are 96%, 18% and 51%.
Turning to `CCCc1ccc(C(=O)N2C(c3nccs3)C(C(N)=O)CC2(CC(C)C)C(=O)O)cc1` (stereo not drawn), the Inhibition with Plasmodium falciparum [1] turned out to be 94%; in the experiment with Plasmodium falciparum [2] it was 80%; in the experiment with HepG2, 16%.
Take `Cc1cccc2nc(-c3cccc(-c4cccc(NC(=O)Nc5cccc(C#N)c5)c4)c3)[nH]c12`: the Inhibition is reported as 100% in the experiment with Plasmodium falciparum [1], 99% in the experiment with Plasmodium falciparum [2] and 22% in the experiment with HepG2.
Turning to `COc1cc2c(c(Cl)c1OC)CCN(Cc1ccccc1)CC2c1ccc(NC(=O)C(F)(F)F)cc1` (stereo not drawn), the Inhibition was determined as 85% in the experiment on Plasmodium falciparum [1], 79% with Plasmodium falciparum [2] and 0% with HepG2.
For `N#Cc1cc([N+](=O)[O-])ccc1-n1nc(C(N)=O)n(Cc2cccc(F)c2)c1=S` the same measures were 100%, 100% and 6%.
The corresponding values for `CC(C)Nc1cc(C(=O)N[C@@H](Cc2ccccc2)[C@H](O)CNC2CCOCC2)c(F)c(N2CCCCS2(=O)=O)c1.O=CO` are 98%, 98% and 2%.
For the compound `Cc1ccc(NC(=O)c2ccc(CN3CCCN(Cc4cccc(C#N)c4)CC3)cc2)cc1F.O=C(O)C(F)(F)F`, the figures for the Inhibition with Plasmodium falciparum [1], in the experiment on Plasmodium falciparum [2] and in the experiment with HepG2 were 98%, 19% and 49%, respectively.
For `Cc1ccc(C(=O)c2oc3ccc4c(C)cc(=O)oc4c3c2C)cc1` the same measures were 86%, 48% and 0%.
Consider `O=C(Nc1ccc(-c2nc3ccccc3[nH]2)cc1)C1CCN(Cc2ccc(F)cc2)CC1`, for which the values for the Inhibition in the experiment on Plasmodium falciparum [1], in the experiment with Plasmodium falciparum [2] and in the experiment with HepG2 were 100%, 91% and 13%, respectively.
`O=C(NCc1cccc(C(F)(F)F)c1)C(c1cc2ccccc2o1)N1CCN(C(c2ccccc2)c2ccccc2)CC1` (stereo not drawn): the values for the Inhibition with Plasmodium falciparum [1], with Plasmodium falciparum [2] and in the experiment on HepG2 were 91%, 80% and 0%, respectively.
`COc1ccc2c(=NN=Cc3ccccc3Cl)cc(C)[nH]c2c1`: the values for the Inhibition in the experiment with Plasmodium falciparum [1], with Plasmodium falciparum [2] and in the experiment on HepG2 were 100%, 99% and 5%, respectively.
For the compound `COc1ccc2nccc(N3CCC(NCCNCc4cc5c(cn4)OCCO5)C3)c2n1.Cl` (stereo not drawn), the Inhibition is given as 99% in the experiment with Plasmodium falciparum [1], 3% with Plasmodium falciparum [2] and 8% in the experiment with HepG2.
For the compound `Cl.O=C(Nc1ccc2c(c1)CCN(C1CCC1)CC2)c1ccc(-c2cn3ccccc3n2)cc1`, the Inhibition is 100% in the experiment on Plasmodium falciparum [1], 42% with Plasmodium falciparum [2] and 13% with HepG2.
For `O=C(Nc1ccc(Cl)cc1C(=O)Nc1ccncc1)c1ccc(Cl)cc1Cl` the same measures were 99%, 75% and 8%.
For the compound `O=C(Nc1ccc(S(=O)(=O)NCCCN2CCOCC2)cc1)c1cc(-c2ccccc2)[nH]n1`, the Inhibition with Plasmodium falciparum [1] is listed as 82%; in the experiment with Plasmodium falciparum [2] it was 29%; in the experiment with HepG2, 16%.
Regarding `Cc1cnc(NCC2CCCCC2)nc1N[C@@H](CO)C(=O)Nc1ccccc1.O=C(O)C(F)(F)F`, the Inhibition in the experiment with Plasmodium falciparum [1] amounted to 83%; with Plasmodium falciparum [2] it was 56%; in the experiment on HepG2 it was 0%.
As to `O=C(O)C(F)(F)F.O=C1CCCN1CCCNCc1cccc(-c2cccc(-c3nc4cc(C(F)(F)F)ccc4[nH]3)c2)c1`, the Inhibition is reported as 100% in the experiment on Plasmodium falciparum [1], 90% with Plasmodium falciparum [2] and 28% in the experiment with HepG2.
